Data taken from PubChem BioAssay (EPA / NIEHS).
Values joined by “and” are separate entries in the source; they are usually repeats but may differ in a detail not shown here. Identical values can stand only once. Records with an inconclusive call do not appear. A structure can be active in one record and inactive in another. Active and inactive are the calls of the source. How the source made its calls: active means hit-call score of the fitted dose curve at least 0.9, where 1 is the maximum; inconclusive means response in the unintended direction; inactive means score below 0.9.

Experiment: TOX21_p53_BLA_p3_viability: Viability Assessment in the Tox21 HCT-116 p53 Agonism Beta-lactamase Assay, Phase 3 (AID 2283593);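 further: cells exposed to compound for 16 h before reading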
Excerpt: TOX21_p53_BLA_p3 is a cell-based, single-readout assay that uses HCT116, a human intestinal cell line, […] in a 1536-well plate.TOX21_p53_BLA_p3_viability is an assay readout measuring cellular ATP content and detected with CellTiter-Glo Luciferase-coupled ATP quantitation.TOX21_p53_BLA_p3_viability used a type of viability reporter where loss-of-signal activity can be used to understand changes in the cell viability. Furthermore, this assay endpoint can be referred to as a secondary readout, because this assay has produced multiple assay endpoints where this one serves a viability function. To generalize the intended target to other relatable targets, this assay endpoint is annotated to the cell cycle intended target family, where the subfamily is cytotoxicity.
Thawing Method: Place 14 mL of pre-warmed thaw medium into a 15 mL of conical tub. Remove the vial of cells to be thawed from liquid nitrogen and thaw rapidly by placing at 37C in a water bath with gentle agitation for 1-2 minutes. Decontaminate the vial by wiping with 70% ethanol before opening in a biological safety cabinet. Transfer the vial contents drop-wise into 14 mL of thaw medium in a sterile 15-mL conical tub. Centrifuge cells at 900 rpm for 4 minutes and resuspend in thaw medium. Transfer contents to the T75 tissue culture flask containing Thaw Medium and place flask in a humidified 37C/5% CO2 incubator. Switch to growth medium at first passage.Propagation Method: Aspirate medium, rinse once in DPBS, add 0.25% Trypsin/EDTA and swirl to coat the cell evenly. Add an equal volume of Growth Medium to inactivate Trypsin after 2-3 minutes incubation at 37C. Centrifuge cells at 900 rpm for 4 minutes and resuspend in growth medium. Cell should be passage or fed at least twice a week.Assay Protocol: Harvest cells from culture in growth medium and resuspend in assay medium. 2.2 Dispense 4000 cells/5 uL/well into 1536-well black/clear bottom plates using a Multidrop dispenser. After the cells were incubated at 37C for 5 hours, 23 nL of compounds dissolved in DMSO were transferred to the assay plate by a PinTool resulting in a 217-fold dilution. Incubate the plates for 16 hours at 37C, 5% CO2. Add 1 uL of 6X LiveBLAzer FRET B/G (CCF4-AM) Substrate Mixture to each well using a BioRAPTR dispenser and incubate the plates at room temperature for 2 hours. Measure fluorescence intensity at 460 and 530 nm emission and 405 nm excitation by an Envision detector. Data is expressed as the ratio of 460nm/530nm emissions. Add 4 uL of Cell-titer Glo to each well using BioRAPTR and incubate the plates at room temperature for […]. For cell viability readout that measures cytotoxicity, 4 ul/well of CellTiter-Glo reagent was added into the assay plates using a Flying Reagent Dispenser. After 30 min incubation at room temperature, the luminescence intensity in the plates was measured using a ViewLux plate reader.

Compound	outcome	AC50
N#Cc1ccccc1	inactive	
CC(=O)[C@H]1CC[C@H]2[C@@H]3CC=C4C[C@@H](O)CC[C@]4(C)[C@H]3CC[C@]12C	inactive	
CCCC(=O)c1cc(O)c(O)cc1O	inactive	
CCCc1ccccc1O	inactive	
CC(=O)OCCC(C)CC(C)(C)C (stereo not given)	inactive	
CC1CC(OC(=O)c2ccccc2O)CC(C)(C)C1 (stereo not given)	inactive	22.5 µM (active)
CC(=O)Nc1ccc(C)cc1C	inactive	
CCCCNC(=O)NS(=O)(=O)c1ccc(C)cc1	inactive	
CC(C)(C)C(=O)c1ccccc1	inactive	
CC(C)(N)CO	inactive	
Cc1ccc(O)c(C(C)(C)C)c1	inactive	36.7 µM (active)
CCN(CC)CCOC(=O)c1ccc(N)cc1	inactive	
CC(C)(C)c1cc(CCC(=O)NN)cc(C(C)(C)C)c1O	inactive	
CC(C)[C@H]1CC[C@@H](C)CC1=O	inactive	
CCCCCCCCCCCCN(CCCCCCCCCCCC)CCCCCCCCCCCC	inactive	
O=C(O)c1snc(Cl)c1Cl	inactive	
CN(CCOc1ccc(CC2SC(=O)NC2=O)cc1)c1ccccn1 (stereo not given)	inactive	
COc1ccc(NC(=O)CC(C)=O)cc1	inactive	
CCOC(=S)SSC(=S)OCC	inactive	

Compound	outcome	AC50
CCCCCCOC(=O)CCCCC	inactive	
O=C1OC2(c3cc(Br)c(O)c(Br)c3Oc3c2cc(Br)c(O)c3Br)c2c(Cl)c(Cl)c(Cl)c(Cl)c21		48.3 µM (active) and 20.9 µM (active)
Cc1ncc([N+](=O)[O-])n1C	inactive	
CCC(=O)OCc1ccccc1	inactive	
Cc1ccccc1C=O	inactive	
CCCCCCCCCCCCN		80.4 µM (active) and 66.7 µM (active)
c1ccc(CCCc2ccccn2)cc1	inactive	
O=C(O)c1cn(-c2ccc(F)cc2)c2cc(N3CCNCC3)c(F)cc2c1=O	inactive	
OCC(CO)(CO)COCC(CO)(CO)CO	inactive	
CC1(C)[C@@H]2CC[C@@]1(C)[C@H](O)C2	inactive	
ClCCCl	inactive	
CC(C)=CCCC(C)=CCCC(C)=CCO	inactive	
c1ccc2[nH]ccc2c1	inactive	
CCc1ccc(C=O)cc1	inactive	
C=C(C)C(=O)NCCCN(C)C	inactive	
C=C(C)[C@@H]1CC[C@@H](C)C[C@@H]1O	inactive	
C=CCOC(=O)CCC1CCCCC1	inactive	
OCCOCCOCCOCCO	inactive	
CCCC(=O)C(C)=O	inactive	
